Data on 8 compounds can be found in PubChem BioAssay (NCI).

Some test systems named below: SK-MEL-2 melanoma; EKVX NSCLC; SN12C renal; UO-31 renal; TK-10 renal; ACHN renal; CAKI-1 renal; A498 renal; CCRF-CEM leukemia; MOLT-4 leukemia; SR leukemia; RPMI-8226 leukemia; OVCAR-8 ovarian; OVCAR-4 ovarian; SK-OV-3 ovarian; IGROV1 ovarian; OVCAR-3 ovarian; NCI/ADR-RES ovarian; HS 578T breast; OVCAR-5 ovarian.
What all share (assay): NCI-60 one-dose screen, 48 h (100 = growth as untreated, 0 = no growth, -100 = all killed)
Holding throughout (conditions): 10 µM unless noted

The panel holds about 83,000 compounds, 20% with a hit somewhere; the sample as a whole holds those more often.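 In brief: 96-well plates, 48 h treatment, single concentration, percent growth endpoint.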 Values without a mark were called inactive. Active and inactive are the calls of the source. Rule for the calls: active = growth percent below 10; inactive = the rest.

For the compound `Cc1ccc(Nc2nnc(-c3c[nH]c4ccccc34)o2)c(C)c1`, the growth with SK-MEL-2 melanoma was 31.4%; in the test on EKVX NSCLC it was 21.9%; in the test with SN12C renal it was 18%; in the test on UO-31 renal, 26.4%; with TK-10 renal it was 45.8%; in the test with ACHN renal it was 34.3%. In addition, the growth in the test on CAKI-1 renal was 33.5%; with A498 renal, 112%; with CCRF-CEM leukemia, -0.0547% (active); in the test on MOLT-4 leukemia, 0.191% (active); with SR leukemia it was 6.21% (active); in the test with RPMI-8226 leukemia it was -7.61% (active). The growth is -12.1% (active) with OVCAR-8 ovarian; 71.9% in the test on OVCAR-4 ovarian; 16.2% with SK-OV-3 ovarian; 12.2% in the test with IGROV1 ovarian; 12.3% in the test on OVCAR-3 ovarian; -29.2% (active) in the test on NCI/ADR-RES ovarian.
In the case of `C[C@@H]1[C@H]2C[C@@H](C[C@H]1NCc1nc3ccccc3n1C1CCCCCC1)C2(C)C`, the growth in the test on SK-MEL-2 melanoma is 70.6%; with EKVX NSCLC, 68.3%; in the test with SN12C renal, 39.8%; in the test with UO-31 renal it was 44.4%; in the test on TK-10 renal it was 90.8%; with ACHN renal, 59.5%. The growth is 55.5% with CAKI-1 renal; 88.9% with A498 renal; 58% with CCRF-CEM leukemia; 33.6% in the test with MOLT-4 leukemia; 15.4% in the test on SR leukemia; 27.6% with RPMI-8226 leukemia. In addition, the growth in the test on OVCAR-8 ovarian was 75.1%; in the test with OVCAR-4 ovarian, 72.4%; in the test on SK-OV-3 ovarian it was 90.4%; in the test on OVCAR-3 ovarian, 64.5%; with HS 578T breast, 80.2%; with NCI/ADR-RES ovarian it was 25.9%.
In the case of `O=C1NC(=NC23CC4CC(CC(C4)C2)C3)N/C1=C\c1ccc2ncccc2c1`, the growth is -5.99% (active) in the test with SK-MEL-2 melanoma; 9.7% (active) in the test with EKVX NSCLC; -2.27% (active) in the test with SN12C renal; 14.7% with UO-31 renal; -22.9% (active) in the test on TK-10 renal; 4.48% (active) in the test with ACHN renal. The growth is -61.1% (active) in the test with CAKI-1 renal; -31% (active) in the test on A498 renal; -15% (active) with CCRF-CEM leukemia; -13% (active) in the test on MOLT-4 leukemia; -31.1% (active) with RPMI-8226 leukemia; 5.28% (active) in the test on OVCAR-8 ovarian. In addition, the growth is 45.7% with OVCAR-5 ovarian; -14.4% (active) with OVCAR-4 ovarian; -57.4% (active) in the test with SK-OV-3 ovarian; -55.3% (active) in the test on OVCAR-3 ovarian; -15.3% (active) in the test on HS 578T breast; -28.7% (active) with NCI/ADR-RES ovarian.
Regarding `O=C(c1ccc(O)cc1)C1[C@H](c2ccccc2Br)[C@@H](c2ccccc2)NC12C(=O)Nc1ccccc12` (stereo not given in full), the growth with SK-MEL-2 melanoma was -3.4% (active); with EKVX NSCLC, 28.3%; with SN12C renal, 30.2%; in the test with UO-31 renal, 28.9%; in the test with TK-10 renal it was 49.9%; with ACHN renal, 25.9%. Besides, the growth with CAKI-1 renal was 23.6%; with A498 renal, 52.1%; in the test with CCRF-CEM leukemia it was 21.3%; in the test on MOLT-4 leukemia it was 3.1% (active); in the test on RPMI-8226 leukemia, 31.4%; in the test with OVCAR-8 ovarian it was 30.2%. The growth is 56.7% in the test on OVCAR-5 ovarian; 48.3% with OVCAR-4 ovarian; 70.5% in the test on SK-OV-3 ovarian; 26.6% in the test with IGROV1 ovarian; 20.7% in the test with OVCAR-3 ovarian; 49.1% in the test on HS 578T breast. Also, in the test with NCI/ADR-RES ovarian, the growth is 53.1%.
Turning to `c1ccc(CSc2nnc(-c3ccc4nc(-c5ccccc5)[nH]c4c3)o2)cc1`, the growth is 57.5% with SK-MEL-2 melanoma; 57.3% with EKVX NSCLC; -48.3% (active) with SN12C renal; 40.6% with UO-31 renal; -2.54% (active) with TK-10 renal; 1.16% (active) with ACHN renal. Further, the growth is -44.9% (active) with CAKI-1 renal; -8.46% (active) with A498 renal; 73.8% in the test with CCRF-CEM leukemia; 58.2% with MOLT-4 leukemia; 63.6% in the test on SR leukemia; 36.7% in the test with RPMI-8226 leukemia. Moreover, the growth was -23.2% (active) in the test with OVCAR-8 ovarian; -43.7% (active) in the test on OVCAR-4 ovarian; 87% with SK-OV-3 ovarian; 63.6% in the test on IGROV1 ovarian; 27.4% in the test with OVCAR-3 ovarian; -1.88% (active) in the test on HS 578T breast. In the test on NCI/ADR-RES ovarian, the growth was -40.3% (active).
Regarding `COc1cc(C2C(C(=O)OCc3ccccc3)=C(C)Nc3nc4ccccc4n32)cc(OC)c1OC` (stereo not given), the growth with SK-MEL-2 melanoma is 47.5%; in the test on EKVX NSCLC, 36.8%; in the test on SN12C renal, 37.1%; with UO-31 renal, 1.37% (active); with TK-10 renal, 34.6%; in the test with ACHN renal, -4.94% (active). Further, the growth in the test with CAKI-1 renal was 6.89% (active); with A498 renal, -22.7% (active); with CCRF-CEM leukemia, 41.7%; in the test on MOLT-4 leukemia it was 33.2%; with SR leukemia, 11.3%; with RPMI-8226 leukemia, 48.8%. The growth with OVCAR-8 ovarian is 13.5%; with OVCAR-4 ovarian it was 1.46% (active); with SK-OV-3 ovarian, 25.6%; in the test with OVCAR-3 ovarian, 12.1%; with NCI/ADR-RES ovarian, 6.58% (active).
Regarding `CC1=C(C(=O)OC(C)C)C(c2ccc(O)cc2)NC(=O)N1` (stereo not given), the growth in the test with SK-MEL-2 melanoma was 96.5%; in the test on EKVX NSCLC it was 96.1%; in the test on SN12C renal, 106%; with UO-31 renal, 92.2%; with TK-10 renal it was 90.2%; in the test on ACHN renal, 106%. Further, the growth in the test with CAKI-1 renal was 95.3%; in the test with A498 renal it was 113%; in the test on CCRF-CEM leukemia, 93.9%; with MOLT-4 leukemia it was 97.8%; in the test on RPMI-8226 leukemia it was 98.9%; in the test with OVCAR-8 ovarian, 108%. In addition, the growth with OVCAR-4 ovarian was 100%; in the test with SK-OV-3 ovarian it was 106%; with IGROV1 ovarian it was 109%; in the test with OVCAR-3 ovarian, 108%; in the test with HS 578T breast, 99.8%; in the test on NCI/ADR-RES ovarian it was 99.8%.
For the compound `COc1cc2cc(C(=O)N3C[C@@H](CCl)c4c3cc(OC(=O)N(C)CCSSCCN3CCOCC3)c3ccccc43)[nH]c2c(OC)c1OC`, the growth was -86.8% (active) in the test with SK-MEL-2 melanoma; -40.1% (active) in the test on EKVX NSCLC; -48.4% (active) with SN12C renal; -28.2% (active) in the test on UO-31 renal; -40% (active) in the test on TK-10 renal; -18.9% (active) in the test on ACHN renal. Further, the growth is -45.3% (active) in the test on CAKI-1 renal; -15.9% (active) in the test on A498 renal; -15.9% (active) with CCRF-CEM leukemia; -18.2% (active) in the test on MOLT-4 leukemia; -23.5% (active) with SR leukemia; -11.5% (active) with RPMI-8226 leukemia. In addition, the growth with OVCAR-8 ovarian was -41.4% (active); with OVCAR-4 ovarian, -36.7% (active); with SK-OV-3 ovarian, -30% (active); with IGROV1 ovarian, -27.6% (active); in the test on OVCAR-3 ovarian, -1.85% (active); with NCI/ADR-RES ovarian, -33.4% (active).
